# According to PubChem BioAssay (Tox21):
# “And” between values parts separate entries of the source, which are not always exact repeats. Equal values may be shown once. Records with an inconclusive call do not appear. A call without a number means that no potency is given here. Some compounds were tested as several samples or in several runs, with calls that do not always agree. The source made the active and inactive calls. Unless noted, calls follow the shape of the dose curve; as a rule, active = well fitted curve in the direction sought with a large enough effect in the repeat runs; inconclusive = weak or mixed curves; inactive = no such curve, though single readings can be large; an effect the other way counts as inactive or inconclusive.
# Key:
# [1] = target: Retinoic acid receptor RXR-alpha (Homo sapiens) (UniProt P19793); assay: qHTS assay to identify small molecule agonists of the RXR signaling pathway (AID 1159527; calls by dose curve; also: nearly all actives have a fitted effect of over 35% in size; also: potency is read from the fitted curve at half-maximal effect)
# Outline: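 Compounds in DMSO were added to RXR-alpha-UAS-bla HEK 293T cells kept in 2% charcoal-stripped serum, and incubated 16 hr at 37 C with 5% CO2. Reporter signal came from a 2 hr B/G FRET substrate step.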
# [2] = qHTS assay to identify small molecule agonists of the RXR signaling pathway - cell viability counter screen (AID 1159529);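 also: HEK 293T cells carrying an RXR-alpha UAS beta-lactamase reporter; series mostly up to about 77 µM; nearly all actives have a fitted effect of over 50% in size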
# Outline: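 Counter screen: CellTiter-Glo luminescence. Cells: RXR-alpha-UAS-bla HEK 293T. Medium: 2% charcoal-stripped FBS. Treatment: 16 h, 37 C. Reagent incubation: 30 min, RT.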
# [3] = qHTS assay to identify small molecule antagonists of the retinoid acid receptor (RAR) signaling pathway - cell viability counter screen (AID 1159551); also: nearly all actives have a fitted effect of over 35% in size
# Outline: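 Cytotoxicity counter screen in C3RL4 cells: 6 h compound exposure with 1 uM retinol (final), viability from cellular ATP by luminescence.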
# [4] = qHTS assay to identify small molecule agonists of the retinoic acid receptor (RAR) signaling pathway (AID 1159553)
# Outline: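 Agonist activity was scored in C3RL4 cells bearing a retinoic acid response element luciferase construct. Cells were treated with compounds for 6 hr at 37 C, and luciferase signal was measured as luminescence.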
# [5] = qHTS assay to identify small molecule antagonists of the estrogen related receptor (ERR) signaling pathway from Tox21 library - cell viability counter screen (AID 1224834); also: nearly all actives have a fitted effect of over 30% in size
# Outline: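 Cytotoxicity of test substances is gauged in the same ERR cells used for the antagonist screen, after 17.5 h of compound treatment at 37 C, by CellTiter-Fluor fluorescence measured after 30 min.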
# [6] = target: Luciferin 4-monooxygenase (Photinus pyralis) (UniProt P08659); assay: qHTS assay to identify small molecule inhibitors of firefly luciferase (AID 1224835); also: nearly all actives have a fitted effect of over 25% in size; also: potency is read from the fitted curve at half-maximal effect
# Outline: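 Quantitative HTS format; KM concentrations of both substrates. Purified P. pyralis FLuc activity quantified from luminescence images.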
# [7] = qHTS assay to identify small molecule agonists of the constitutive androstane receptor (CAR) signaling pathway - cell viability counter screen (AID 1224836); also: series mostly up to about 92 µM; nearly all actives have a fitted effect of over 45% in size
# Outline: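 Double-stable HepG2 hepatoma cells (hCAR plus CYP2B6-2.2kb) are treated for 23 h at 37 C with test compounds in 15-point concentration series. PK11195 at 0.75 uM final is co-added. Cell viability is quantified by CellTiter-Fluor.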
# [8] = qHTS assay to identify small molecule antagonists of the constitutive androstane receptor (CAR) signaling pathway - cell viability counter screen (AID 1224837); also: series mostly up to about 92 µM; nearly all actives have a fitted effect of over 45% in size
# Outline: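 Multiplexed cytotoxicity read-out for the CAR antagonist screen: double-stable HepG2-CYP2B6-hCAR cells co-treated with 50 nM CITCO (final) and compound over 15 concentrations, incubated 23 hr, then assessed by CellTiter-Fluor fluorescence.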
# [9] = target: Nuclear receptor subfamily 1 group I member 3 (Homo sapiens) (UniProt Q14994); assay: qHTS assay to identify small molecule antagonists of the constitutive androstane receptor (CAR) signaling pathway (AID 1224838); also: nearly all actives have a fitted effect of over 40% in size
# Outline: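 Compounds were titrated across 15 concentrations onto HepG2 cells double-stably expressing hCAR and a CYP2B6-2.2kb reporter, together with 50 nM CITCO (final). After 24 h at 37 C, luciferase activity was measured by luminescence.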
# [10] = target: Nuclear receptor subfamily 1 group I member 3 (Homo sapiens) (UniProt Q14994); assay: qHTS assay to identify small molecule agonists of the constitutive androstane receptor (CAR) signaling pathway (AID 1224839); also: nearly all actives have a fitted effect of over 15% in size; also: potency is read from the fitted curve at half-maximal effect
# Outline: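 Readout: firefly luciferase luminescence via ONE-Glo. System: HepG2 double-stable for hCAR and CYP2B6-2.2kb. Conditions: 15-point compound titration, PK11195 at 0.75 uM final, 24 h incubation.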
# [11] = qHTS assay to identify small molecule antagonists of the estrogen related receptor signaling pathway with the pleiotropic PPARgamma coactivator (PGC) from Tox21 10K library - cell viability counter screen (AID 1224840; active = well fitted cell-killing curve with a large enough effect in the repeat runs, not every such curve was filed as active; also: nearly all actives have a fitted effect of over 40% in size)
# Outline: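 Step one, plate 2,000 PGC/ERR cells per well; step two, incubate 6 h at 37 C/5% CO2; step three, pin-transfer compounds; step four, incubate 17.5 h; step five, add CellTiter-Fluor and read fluorescence after 30 min.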
# [12] = qHTS assay to identify small molecule antagonists of the estrogen related receptor signaling pathway with the pleiotropic PPARgamma coactivator (PGC) from Tox21 10K library (AID 1224841; call rule not given here; also: actives are mostly falling curves and most rising ones were filed inactive; nearly all actives have a fitted effect of over 50% in size; also: potency is read from the fitted curve at half-maximal effect)
# Outline: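 Antagonism in this quantitative HTS is taken from loss of luciferase signal in PGC/ERR cells. Cells (2,000/well) are treated with compounds in DMSO after a 6 h settling period and read by One-Glo luminescence after 18 h.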
# [13] = qHTS assay to identify small molecule agonists of the estrogen related receptor signaling pathway with the pleiotropic PPARgamma coactivator (PGC) from Tox21 10K library (AID 1224842); also: nearly all actives have a fitted effect of over 15% in size
# Outline: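 PGC/ERR reporter cells (NTP line) were seeded 2,000 per well, rested 6 h at 37 C/5% CO2, then pin-dosed with compounds in DMSO for 18 h at 37 C; luciferase read by One-Glo luminescence after 30 min at room temperature.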
# [14] = target: Thyrotropin receptor (Homo sapiens) (UniProt P16473); assay: qHTS assay to identify small molecule agonists of the thyroid stimulating hormone receptor (TSHR) signaling pathway (AID 1224843; calls by dose curve; also: nearly all actives have a fitted effect of over 45% in size)
# Outline: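 TSHR-expressing HEK293 cells (800 per well) were exposed to compounds for 30 min at room temperature. cAMP was then detected by HTRF competition with cAMP-d2 and anti-cAMP cryptate, read after 1 h at room temperature. Fifteen concentrations, triplicate.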
# [15] = qHTS assay to identify small molecule antagonists of the retinoic acid receptor (RAR) signaling pathway (AID 1159552; also: nearly all actives have a fitted effect of over 50% in size)
# Outline: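 Antagonism of retinol-induced RARE reporter activity was measured in C3RL4 cells. Exposure to compounds and 1 uM final retinol lasted 6 hr at 37 C, with luminescence as endpoint.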
# [16] = qHTS assay to identify small molecule antagonists of the estrogen related receptor (ERR) signaling pathway - cell viability counter screen (AID 1224818);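 also: series mostly up to about 46 µM; viability measured after 17.5 h of compound exposure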
# Outline: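 Cells carrying the ERR pathway reporter were seeded and incubated for 6 hours before compound addition. After a 17.5-hour exposure at 37 C, live-cell protease activity was measured by CellTiter-Fluor fluorescence following 30 minutes of incubation.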
# [17] = qHTS assay to identify small molecule antagonists of the estrogen related receptor signaling pathway with the pleiotropic PPARgamma coactivator (PGC) cell viability counter screen (AID 1224822;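 also: series mostly up to about 46 µM; viability read after 17.5 h compound exposure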)
# Outline: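 Seed PGC/ERR cells (2,000/well); incubate 6 h at 37 C/5% CO2; pin-transfer compounds in DMSO; incubate 17.5 h at 37 C; add CellTiter-Fluor; after 30 min read fluorescence.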
# [18] = qHTS assay to identify small molecule agonists of the estrogen related receptor (ERR) signaling pathway (AID 1224820)
# Outline: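 Quantitative HTS of the LOPAC library used NTP ERR reporter cells treated 18 h at 37 C. Signal is luminescence after One-Glo addition and a 30 min room-temperature incubation.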
# [19] = test system: estrogen-related receptor alpha (ERRalpha) with PGC-1alpha coactivator, human; assay: qHTS assay to identify small molecule antagonists of the estrogen related receptor signaling pathway with the pleiotropic PPARgamma coactivator (PGC) (AID 1224821; calls by dose curve;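 also: series mostly up to about 46 µM; lower luminescence signal means antagonism of PGC/ERR signalling; nearly all actives have a fitted effect of over 50% in size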)
# Outline: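 Quantitative HTS for antagonism: PGC/ERR cells received compounds after 6 h attachment and were incubated 18 h at 37 C, with luminescence (One-Glo) as the endpoint.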
# [20] = qHTS assay to identify small molecule agonists of the estrogen related receptor signaling pathway with the pleiotropic PPARgamma coactivator (PGC) (AID 1224823)
# Outline: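 Cell-based luciferase assay in the NTP-supplied PGC/ERR line, 2,000 cells/well; 18 h compound exposure at 37 C, luminescence after One-Glo.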
# Thyrotropin receptor (Homo sapiens), sequence (P16473 whole entry, looked up): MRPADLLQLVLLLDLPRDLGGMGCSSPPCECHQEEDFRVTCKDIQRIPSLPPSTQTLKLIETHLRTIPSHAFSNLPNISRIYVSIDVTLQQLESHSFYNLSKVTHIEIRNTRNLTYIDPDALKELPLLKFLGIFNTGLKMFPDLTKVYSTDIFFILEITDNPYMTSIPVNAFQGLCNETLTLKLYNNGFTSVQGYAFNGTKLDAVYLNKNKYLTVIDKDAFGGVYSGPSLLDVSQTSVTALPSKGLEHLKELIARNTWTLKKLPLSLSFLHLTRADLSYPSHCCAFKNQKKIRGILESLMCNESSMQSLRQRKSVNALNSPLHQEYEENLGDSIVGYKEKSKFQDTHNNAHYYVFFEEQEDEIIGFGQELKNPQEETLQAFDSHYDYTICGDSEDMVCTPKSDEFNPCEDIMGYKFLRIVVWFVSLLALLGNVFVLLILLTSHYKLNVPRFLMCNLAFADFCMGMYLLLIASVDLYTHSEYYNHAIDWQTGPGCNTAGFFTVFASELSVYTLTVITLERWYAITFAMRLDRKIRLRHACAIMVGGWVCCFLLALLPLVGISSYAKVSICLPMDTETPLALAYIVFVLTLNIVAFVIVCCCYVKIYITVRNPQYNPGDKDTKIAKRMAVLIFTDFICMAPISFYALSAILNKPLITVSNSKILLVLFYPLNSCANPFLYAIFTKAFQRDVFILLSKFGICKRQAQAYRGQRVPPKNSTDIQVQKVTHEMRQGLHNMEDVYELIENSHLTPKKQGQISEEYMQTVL
# Nuclear receptor subfamily 1 group I member 3 (Homo sapiens), sequence (Q14994 whole entry, looked up): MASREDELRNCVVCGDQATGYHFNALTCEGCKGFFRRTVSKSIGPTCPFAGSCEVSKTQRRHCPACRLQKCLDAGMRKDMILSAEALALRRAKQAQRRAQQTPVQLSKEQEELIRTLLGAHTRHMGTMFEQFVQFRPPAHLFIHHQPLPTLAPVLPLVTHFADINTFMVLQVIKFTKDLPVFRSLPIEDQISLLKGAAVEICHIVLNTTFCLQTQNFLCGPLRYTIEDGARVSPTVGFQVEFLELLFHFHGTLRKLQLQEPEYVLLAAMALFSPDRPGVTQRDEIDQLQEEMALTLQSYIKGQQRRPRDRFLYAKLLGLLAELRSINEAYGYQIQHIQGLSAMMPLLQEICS
# Retinoic acid receptor RXR-alpha (Homo sapiens), sequence (P19793 whole entry, looked up): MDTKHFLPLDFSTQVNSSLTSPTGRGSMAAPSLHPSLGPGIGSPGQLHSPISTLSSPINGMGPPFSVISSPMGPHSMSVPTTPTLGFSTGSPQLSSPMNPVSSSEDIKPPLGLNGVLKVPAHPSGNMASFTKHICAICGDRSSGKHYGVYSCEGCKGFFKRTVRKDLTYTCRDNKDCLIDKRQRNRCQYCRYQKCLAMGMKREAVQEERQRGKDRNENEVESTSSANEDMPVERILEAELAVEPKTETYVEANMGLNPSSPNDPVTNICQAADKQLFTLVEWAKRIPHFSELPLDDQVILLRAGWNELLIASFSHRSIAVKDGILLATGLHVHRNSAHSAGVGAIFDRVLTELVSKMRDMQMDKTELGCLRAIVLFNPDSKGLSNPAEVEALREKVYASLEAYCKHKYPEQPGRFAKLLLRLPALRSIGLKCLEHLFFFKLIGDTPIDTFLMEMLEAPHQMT
# Luciferin 4-monooxygenase (Photinus pyralis), sequence (P08659 whole entry, looked up): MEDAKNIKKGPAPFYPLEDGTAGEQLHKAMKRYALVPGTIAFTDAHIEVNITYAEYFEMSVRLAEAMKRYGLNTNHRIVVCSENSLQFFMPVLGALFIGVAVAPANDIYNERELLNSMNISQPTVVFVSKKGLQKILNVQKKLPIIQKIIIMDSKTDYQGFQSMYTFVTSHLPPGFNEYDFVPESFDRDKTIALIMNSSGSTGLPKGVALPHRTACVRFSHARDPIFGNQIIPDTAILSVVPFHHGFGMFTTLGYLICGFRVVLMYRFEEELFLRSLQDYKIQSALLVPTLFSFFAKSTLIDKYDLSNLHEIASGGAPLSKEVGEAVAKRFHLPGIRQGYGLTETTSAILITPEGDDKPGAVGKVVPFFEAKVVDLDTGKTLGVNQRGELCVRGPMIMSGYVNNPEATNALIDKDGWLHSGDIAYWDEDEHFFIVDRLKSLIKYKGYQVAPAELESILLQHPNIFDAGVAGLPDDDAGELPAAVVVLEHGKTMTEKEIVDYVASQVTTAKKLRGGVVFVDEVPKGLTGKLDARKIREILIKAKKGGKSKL
SMILES,Potency [1],Potency [2],outcome [3],Potency [4],Potency [5],Potency [6],Potency [7],Potency [8],Potency [9],Potency [10],Potency [11],Potency [12],outcome [13],Potency [14],Potency [15],outcome [16],outcome [17],outcome [18],outcome [19],outcome [20]
CCC(C)C1CCCCC1=O (centres undefined),inactive,inactive,inactive,inactive,inactive,inactive,inactive,inactive,inactive,inactive,inactive,inactive,inactive,inactive,–,–,–,–,–,–
O=c1[nH]c(=O)n([C@H]2C[C@H](O)[C@@H](CO)O2)cc1I,inactive,inactive,inactive,inactive,inactive,inactive,inactive,inactive,inactive,11.9 µM (active),inactive,inactive,inactive,inactive,–,–,–,–,–,–
O=C[C@H](O)[C@@H](O)[C@H](O)[C@H](O)CO,inactive,inactive,inactive,–,inactive,inactive,inactive,inactive,inactive,inactive,inactive,inactive,inactive,inactive,–,–,–,–,–,–
CC(C)(CC(=O)O)C(=O)O,–,inactive,inactive,inactive,inactive,inactive,inactive,inactive,inactive,inactive,inactive,inactive,inactive,inactive,inactive,–,–,–,–,–
O=C1NC(=O)[C@@]2(CCOc3ccc(F)cc32)N1,–,inactive,inactive,inactive,inactive,–,inactive,inactive,–,–,inactive,–,–,inactive,inactive,inactive,inactive,–,–,–
CC(C)(c1ccc(O)cc1)c1ccc(O)cc1,–,inactive,inactive,inactive,–,39.5 µM (active) and 36.2 µM (active),inactive,inactive,inactive,30.3 µM (active) and 11.1 µM (active),–,60.4 µM (active) and 60.4 µM [inhibitor] (active),inactive,inactive,inactive,inactive,inactive,inactive,inactive,inactive
Nc1c2c(nc3ccccc13)CCCC2O (centres undefined),inactive,inactive,inactive,–,inactive,inactive,inactive,inactive,inactive,inactive,inactive,inactive,inactive,inactive,–,inactive,inactive,inactive,inactive,inactive
CN1CCN(c2cc3c(cc2F)c(=O)c(C(=O)O)cn3-c2ccc(F)cc2)CC1,–,inactive,inactive,inactive,inactive,inactive,inactive,inactive,inactive,inactive,inactive,inactive,inactive,–,inactive,–,–,–,–,–
CO/N=C(/C(=O)N[C@@H]1C(=O)N2C(C(=O)OCOC(=O)C(C)(C)C)=C(C)CS[C@H]12)c1csc(N)n1,inactive,inactive,inactive,inactive,inactive,inactive,inactive,inactive,inactive,inactive,inactive,inactive,inactive,inactive,–,–,–,–,–,–
CC(C)(C)c1nnc(NS(=O)(=O)c2ccccc2)s1,inactive,inactive,inactive,inactive,inactive,inactive,inactive,inactive,inactive,inactive,inactive,inactive,inactive,inactive,–,–,–,–,–,–
CCOC(=O)C(=O)OCC,–,inactive,inactive,inactive,inactive,inactive,inactive,inactive,inactive,inactive,inactive,inactive,inactive,inactive,inactive,–,–,–,–,–
O=S(O)CO,inactive,inactive,inactive,inactive,inactive,inactive,inactive,inactive,inactive,inactive,inactive,inactive,inactive,inactive,–,–,–,–,–,–
CC(=O)CC(C)C,inactive,inactive,inactive,inactive,inactive,inactive,inactive,inactive,inactive,inactive,inactive,inactive,inactive,inactive,–,–,–,–,–,–
N=C(N)c1ccc(OCCCOc2ccc(C(=N)N)cc2)cc1,inactive,inactive,inactive,inactive,inactive,inactive,inactive,inactive,inactive,inactive,inactive,inactive,inactive,inactive,–,–,–,–,–,–
COC(=O)c1c(Cl)c(Cl)c(C(=O)OC)c(Cl)c1Cl,inactive and 5.49 µM (active),inactive,inactive,–,inactive,inactive,inactive,inactive,inactive,54.5 µM (active) and 8.63 µM (active),inactive,inactive,inactive,–,–,inactive,inactive,inactive,inactive,inactive
O=c1n(CCO)c(=O)n(CCO)c(=O)n1CCO,inactive,inactive,inactive,–,inactive,inactive,inactive,inactive,inactive,inactive,inactive,–,–,inactive,–,–,–,–,–,–
CO[Si](CCCOCC1CO1)(OC)OC (centres undefined),–,inactive,inactive,inactive,inactive,inactive,inactive,inactive,inactive,inactive,inactive,–,–,–,inactive,–,–,–,–,–
C=C(C)C(=O)OCCCCCCCC(C)C,inactive,inactive,inactive,–,inactive,–,inactive,inactive,inactive,inactive,inactive,inactive,inactive,inactive,–,–,–,–,–,–
